The source made the active and inactive calls. Rule for the calls: active = hit-call score of the fitted dose curve at least 0.9, where 1 is the maximum; inactive = score below 0.9.
target: Heat shock factor protein 1 (Homo sapiens) (UniProt Q00613); experiment: ATG_HSE_CIS: Attagene CIS-FACTORIAL HepG2 Assay for human Heat Shock Transcription Factor 1 (HSE) (AID 2282953); conditions: HepG2 HSE cis-reporter, Attagene RNA transcription; actives raise or lower the signal
Experimental: ATG_CIS is a cell-based, multiplexed-readout assay that uses HepG2, a human liver cell line, with measurements taken at 24 hours after chemical dosing in a 24-well plate.ATG_HSE_CIS is one of 52 assay component(s) measured or calculated from the ATG_CIS assay. It is designed to make measurements of mRNA induction, a form of inducible reporter, as detected with fluorescence intensity signals by Reverse transcription polymerase chain reaction (RT-PCR) and Capillary electrophoresis technology.Data from the assay component ATG_HSE_CIS was analyzed into 1 assay endpoint. This assay endpoint, ATG_HSE_CIS, was analyzed with bidirectional fitting relative to DMSO as the negative control and baseline of activity. Using a type of inducible reporter, measures of mRNA for gain or loss-of-signal activity can be used to understand the reporter gene at the transcription factor-level as they relate to the gene HSF1. Furthermore, this assay endpoint can be referred to as a primary readout, because this assay has produced multiple assay endpoints where this one serves a reporter gene function. To generalize the intended target to other relatable targets, this assay endpoint is annotated to the dna binding intended target family, where the subfamily is heat shock protein.
Human liver HepG2 cells are transiently transfected with multiple reporter transcription units (MRTUs) in 6-well plates using FuGene 6 reagent (Roche; 3 ml FuGene/1 mg DNA). The MRTU constructs are regulated by a cis-regulating element (promoter). […] A major difference between the CIS and TRANS system is that in CIS activities of endogenous TFs are measured, whereas the TRANS assay evaluates changes in activities of exogenous, chimeric NR-Gal4 proteins. […] At the end of 24 hour incubation, total RNA was isolated using TriZol reagent (Invitrogen). The isolated RNA is then reverse-transcribed using oligo(dT) primer and Mo-MLV reverse transcriptase (Invitrogen) with DNAse I (Ambion) treatment for 30 min. The one-tenth of the produced cDNA was amplified by PCR using Taq DNA polymerase (Invitrogen) and two reporter sequence-specific primers. The PCR products were fluorescently labeled by primer extension with 6-arboxyfluorescein (6-FAM) 5'-labeled reporter sequence-specific primer (2 min at 95 C, 20 s at 68 C and 10 min at 72 C) and these products were digested with 5U of HpaI (New England Biolabs) for 2h at 37 C. The fragments were purified using Qiaquick PCR columns (Qiagen), analyzed on an ABI 3130xL genetic analyzer (Applied Biosystems) with peak positions identified by using a set of X-rhodamine (ROX)-labeled MapMarker1000 molecular weight standards (BioVentures). The raw capillary electrophoresis data was processed using Attagraph software (Attagene).

Sequence of Heat shock factor protein 1 (Homo sapiens) (Q00613 whole entry, looked up): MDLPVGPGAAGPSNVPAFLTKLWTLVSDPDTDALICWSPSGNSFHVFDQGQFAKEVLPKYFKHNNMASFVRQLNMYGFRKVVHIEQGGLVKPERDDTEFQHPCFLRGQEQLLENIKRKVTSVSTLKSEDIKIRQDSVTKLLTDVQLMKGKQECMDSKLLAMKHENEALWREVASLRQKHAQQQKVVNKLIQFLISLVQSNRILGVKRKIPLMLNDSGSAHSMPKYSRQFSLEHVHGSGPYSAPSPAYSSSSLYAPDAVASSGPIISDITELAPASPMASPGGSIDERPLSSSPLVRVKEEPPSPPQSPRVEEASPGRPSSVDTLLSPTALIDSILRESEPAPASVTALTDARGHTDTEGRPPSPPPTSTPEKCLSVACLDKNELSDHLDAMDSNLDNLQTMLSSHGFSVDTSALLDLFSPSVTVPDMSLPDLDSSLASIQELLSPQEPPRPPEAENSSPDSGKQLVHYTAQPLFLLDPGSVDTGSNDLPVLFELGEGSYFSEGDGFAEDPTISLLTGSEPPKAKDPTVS

Row | SMILES | AC50 | outcome
1 | CCCCCCCCCCCCCCO | 117 µM (active) | –
2 | O=C(O)c1cccc(C(=O)O)c1 | – | inactive
3 | CC(C)c1nnc2ccc(-c3ocnc3-c3cc(F)ccc3F)cn12 | – | inactive
4 | CCCCN1C(=O)[C@@H]([C@H](O)C2CCCCC2)NC(=O)C12CCN(Cc1ccc(Oc3ccc(C(=O)O)cc3)cc1)CC2 | – | inactive
5 | c1ccc(C(O[C@@H]2CCCN(CCc3ccc4c(c3)OCO4)C2)c2ccccc2)cc1 | 55 µM (active) | –
6 | CCCCCCCC/C=C\CCCCCCCC(=O)OC[C@@H](O)[C@H]1OC[C@H](O)[C@H]1O | – | inactive
7 | C[Si](C)(C)C(F)(F)C(F)(F)C(F)(F)F | – | inactive
8 | OCc1ccccc1 | – | inactive
9 | O=C(N[C@H](CO)[C@H](O)c1ccc([N+](=O)[O-])cc1)C(Cl)Cl | – | inactive
10 | Cc1nc(-c2ccccn2)ncc1C(=O)Nn1cc(C)c2cc(F)ccc21 | – | inactive
11 | OCCOCCOCCO | – | inactive
12 | OC(CCl)CCl | – | inactive
13 | CC(C)C(=O)Nc1ccc([N+](=O)[O-])c(C(F)(F)F)c1 | 167 µM (active) | –
14 | OC[C@H]1O[C@@](CO)(O[C@H]2O[C@H](CO)[C@@H](O)[C@H](O)[C@H]2O)[C@@H](O)[C@@H]1O | – | inactive
15 | c1ccc2c(c1)-c1cccc3c1c-2cc1ccccc13 | – | inactive
16 | O=C(O)CO | – | inactive
17 | OC(Cn1cncn1)(Cn1cncn1)c1ccc(F)cc1F | – | inactive
18 | CCCCCCCC1CCC(=O)O1 (stereo not given) | – | inactive
19 | OCc1c[nH]c2ccccc12 | 176 µM (active) [middle of 5 runs] | –
20 | OCCNCCO | – | inactive

Row | SMILES | AC50 | outcome
21 | OC[C@H]1O[C@@H]2O[C@H]3[C@H](O)[C@@H](O)[C@@H](O[C@H]4[C@H](O)[C@@H](O)[C@@H](O[C@H]5[C@H](O)[C@@H](O)[C@@H](O[C@H]6[C@H](O)[C@@H](O)[C@@H](O[C@H]7[C@H](O)[C@@H](O)[C@@H](O[C@H]1[C@H](O)[C@H]2O)O[C@@H]7CO)O[C@@H]6CO)O[C@@H]5CO)O[C@@H]4CO)O[C@@H]3CO | – | inactive
22 | FC(F)(F)C(F)(F)C(F)(F)C(F)(F)C(F)(F)C(F)(F)I | – | inactive
23 | CCn1nc(C)c2c1C(=O)NCC(c1ccc(O)cc1)=N2 | – | inactive
24 | Cc1ncc([C@@H](CCCCCCc2ccc3c(n2)NCCC3)CC(=O)O)cn1 | – | inactive
25 | Nc1ccn([C@@H]2O[C@H](CO)[C@@H](O)[C@@H]2O)c(=O)n1 | – | inactive
26 | NC(N)=O | – | inactive
27 | OC(O)(C(F)C(O)(O)C(F)(F)F)C(F)(F)F | – | inactive
28 | NNC(=O)c1ccncc1 | – | inactive
29 | COS(C)(=O)=O | – | inactive
30 | O=C(O)c1cccc(C[C@@H]2COc3ccc(OCc4nc5cc(F)ccc5s4)cc3[C@@H]2O)c1 | 168 µM (active) | –
31 | O=S1(=O)CCCO1 | – | inactive
32 | CC[C@H](C)C(=O)O[C@H]1C[C@H](O)C=C2C=C[C@H](C)[C@H](CC[C@@H](O)C[C@@H](O)CC(=O)O)[C@H]21 | – | inactive
33 | COCc1nnc(-c2ccc[n+]([O-])c2)n1-c1c(Cl)c(Cl)cc2[nH]c(=O)c(=O)[nH]c12 | – | inactive
34 | CCCCCCCCCC | – | inactive
35 | O=C(O)[C@H](O)[C@@H](O)C(=O)O | – | inactive
36 | O=C(O)c1ccc2c(c1)nc(C(=O)NC1CCN(C3CC3)CC1)n2Cc1cc(-c2ccc(Cl)s2)on1 | – | inactive
37 | C=CCc1cc(S(=O)(=O)c2ccc(O)c(CC=C)c2)ccc1O | 54.7 µM (active) | –
38 | C[C@]12C=CC(=O)C=C1CC[C@H]1[C@@H]3C[C@@H](O)[C@](O)(C(=O)CO)[C@@]3(C)C[C@H](O)[C@@]12F | – | inactive
39 | C[C@@H](Oc1ccc(CNC(=O)c2cccnc2Oc2ccc3c(c2)OCO3)c(F)c1)C(=O)O | – | inactive
40 | CC(=O)c1ccccc1 | – | inactive
